Results filed as inconclusive are left out. Activity calls are given as the source filed them. The call rests on the fitted dose curve; in most records, active means well fitted cell-killing curve with a large enough effect; inconclusive means small, poorly fitted or top-dose-only effect, or effect the other way; inactive means no such curve, though single readings can be large or run the other way.
Potency means the concentration at half of the fitted maximal effect.

The nature of the first experiment: Quantitative High-Throughput drug screen in 47 multiple myeloma cell lines against the NCATS MIPE library collection: XG6_PLB cell viability assay (AID 1919865). Further: nearly all actives have a fitted effect of over 40% in size. Particulars: XG6 myeloma viability, CellTiter-Glo ATP luminescence, 48 h; series mostly up to 45.8 µM. The method, boiled down: (§1)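 ATP-based CellTiter-Glo luminescence after 48 h drug exposure (37 °C, 5% CO2) of 500 myeloma cells per well. DMSO-only wells set 100% viability, media-only wells 0%; MIPE 4.0 library added by pin tool.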
Consider `CCOC(=O)c1ncn2c1CN(C)C(=O)c1cc(F)ccc1-2`, for which the Potency entry was “inactive”.
Turning to `CN1C2CCC1CC(OC(=O)C(CO)c1ccccc1)C2` (stereo not given), the Potency entry was “inactive”.
On the same count and under the same terms, the same measure for `O=C(c1ccc(OCCN2CCCCC2)cc1)c1c(-c2ccc(O)cc2)sc2cc(O)ccc12`: 20.9 µM (active).
Take `COc1cc2c(c(OC)c1OC)-c1ccc(OC)c(=O)cc1[C@@H](NC(C)=O)CC2`: the Potency result is “inactive”.
Consider `CC1(CN2CCC(n3c(=O)[nH]c4ccccc43)CC2)OCc2ccccc2-n2cccc21` (stereo not given), for which the Potency is 4.18 µM (active).
On the same count and under the same terms, for `Clc1ccc2nsnc2c1NC1=NCCN1` the value was “inactive”; for `Cc1cc(C(C)(C)C)c(O)c(C)c1CC1=NCCN1`, “inactive”.
The same measure, in the same setting: for `OCCN(CCO)c1nc(N2CCCCC2)c2nc(N(CCO)CCO)nc(N3CCCCC3)c2n1` the value was 18.7 µM (active); for `CC(C)NCC(O)c1ccc(O)c(O)c1` (stereo not given), 0.743 µM (active); for `CNCCCC12CCC(c3ccccc31)c1ccccc12`, 18.7 µM (active).
As to `O=c1c(O)c(-c2ccc(O)c(O)c2)oc2cc(O)cc(O)c12`, the Potency is 16.6 µM (active).
Still for that read-out and setting: the same measure for `COc1ccccc1OCC(O)CN1CCN(CC(=O)Nc2c(C)cccc2C)CC1` (stereo not given): “inactive”; for `CN1CCC(=C2c3ccccc3CC(=O)c3sccc32)CC1`: 5.9 µM (active); for `Clc1ccccc1C(c1ccccc1)(c1ccccc1)n1ccnc1`: 5.9 µM (active).
Still for that read-out and setting: the same measure for `NCCCCCC(=O)O`: “inactive”.
On to `CC12CC3CC(C)(C1)CC(N)(C3)C2`, for which the Potency is 20.9 µM (active).
Same read-out and setting: for `CS(=O)(=O)Nc1ccc([N+](=O)[O-])cc1Oc1ccccc1` the value was “inactive”; for `COc1ccc(C2CNC(=O)C2)cc1OC1CCCC1` (stereo not given), 20.9 µM (active).
The same measure, in the same setting: the same measure for `COc1cc2nc(N(C)CCCNC(=O)C3CCCO3)nc(N)c2cc1OC` (stereo not given): “inactive”; for `CCOC(=O)Nc1ccc(NCc2ccc(F)cc2)nc1N`: 14.8 µM (active); for `Cn1ccc2cc3c(cc21)CCN3C(=O)Nc1cccnc1`: 11.8 µM (active).
Still for that read-out and setting: for `Nc1ccn([C@H]2CC[C@@H](CO)O2)c(=O)n1` the value was 10.5 µM (active).

The nature of the next experiment: Quantitative High-Throughput drug screen in 47 multiple myeloma cell lines against the NCATS MIPE library collection: XG1_PLB cell viability assay (AID 1919866). Further: nearly all actives have a fitted effect of over 35% in size. Particulars: CellTiter-Glo ATP, 48 h; series mostly up to 45.8 µM. The method, boiled down:
as §1
Turning to `C[C@](N)(Cc1ccc(O)c(O)c1)C(=O)O`, the Potency entry was “inactive”.
Same read-out and setting: the same measure for `CCOC(=O)c1ncn2c1CN(C)C(=O)c1cc(F)ccc1-2`: “inactive”.
Still for that read-out and setting: for `Cc1cnc(C(=O)NCCc2ccc(S(=O)(=O)NC(=O)NC3CCCCC3)cc2)cn1` the value was 20.9 µM (active).
On the same count and under the same terms, the same measure for `CN1C2CCC1CC(OC(=O)C(CO)c1ccccc1)C2` (stereo not given): “inactive”.
For `COc1cc2c(c(OC)c1OC)-c1ccc(OC)c(=O)cc1[C@@H](NC(C)=O)CC2`, the Potency result was “inactive”.
The same measure, in the same setting: for `CC1(CN2CCC(n3c(=O)[nH]c4ccccc43)CC2)OCc2ccccc2-n2cccc21` (stereo not given) the value was 4.18 µM (active); for `Clc1ccc2nsnc2c1NC1=NCCN1`, “inactive”.
On the same count and under the same terms, for `Cc1cc(C(C)(C)C)c(O)c(C)c1CC1=NCCN1` the value was “inactive”; for `OCCN(CCO)c1nc(N2CCCCC2)c2nc(N(CCO)CCO)nc(N3CCCCC3)c2n1`, 23.5 µM (active); for `CC(C)NCC(O)c1ccc(O)c(O)c1` (stereo not given), 1.87 µM (active).
On the same count and under the same terms, for `CNCCCC12CCC(c3ccccc31)c1ccccc12` the value was 26.4 µM (active).
`O=c1c(O)c(-c2ccc(O)c(O)c2)oc2cc(O)cc(O)c12`: the Potency is 18.7 µM (active).
Still for that read-out and setting: for `COc1ccccc1OCC(O)CN1CCN(CC(=O)Nc2c(C)cccc2C)CC1` (stereo not given) the value was “inactive”; for `CN1CCC(=C2c3ccccc3CC(=O)c3sccc32)CC1`, 8.33 µM (active); for `COc1ccccc1OCCNCC(O)COc1cccc2[nH]c3ccccc3c12` (stereo not given), 18.7 µM (active).
For `COc1ccc2[nH]cc(CCNC(C)=O)c2c1`, the Potency result was “inactive”.
Still for that read-out and setting: for `NCCCCCC(=O)O` the value was “inactive”; for `Fc1ccc([C@@H]2CCNC[C@H]2COc2ccc3c(c2)OCO3)cc1`, “inactive”; for `CC12CC3CC(C)(C1)CC(N)(C3)C2`, 23.5 µM (active).
The same measure, in the same setting: the same measure for `CS(=O)(=O)Nc1ccc([N+](=O)[O-])cc1Oc1ccccc1`: “inactive”; for `COc1cc2nc(N(C)CCCNC(=O)C3CCCO3)nc(N)c2cc1OC` (stereo not given): “inactive”.
Still for that read-out and setting: for `CCOC(=O)Nc1ccc(NCc2ccc(F)cc2)nc1N` the value was “inactive”; for `NCCc1cnc[nH]1`, “inactive”.

Another experiment can be described thus: Quantitative High-Throughput drug screen in 47 multiple myeloma cell lines against the NCATS MIPE library collection: VP6_DJ cell viability assay (AID 1919867). Further: nearly all actives have a fitted effect of over 40% in size. Particulars: ATP luminescence, 48 h; series mostly up to 45.8 µM. The method, boiled down:
as §1
Consider `O=C(c1ccc(OCCN2CCCCC2)cc1)c1c(-c2ccc(O)cc2)sc2cc(O)ccc12`, for which the Potency was 16.6 µM (active).
The same measure, in the same setting: for `COc1cc2c(c(OC)c1OC)-c1ccc(OC)c(=O)cc1[C@@H](NC(C)=O)CC2` the value was “inactive”; for `Clc1ccc(C(c2ccccc2Cl)C(Cl)Cl)cc1` (stereo not given), 6.62 µM (active); for `Clc1ccc2nsnc2c1NC1=NCCN1`, “inactive”.
The same measure, in the same setting: the same measure for `Cc1cc(C(C)(C)C)c(O)c(C)c1CC1=NCCN1`: “inactive”.
Still for that read-out and setting: the same measure for `OCCN(CCO)c1nc(N2CCCCC2)c2nc(N(CCO)CCO)nc(N3CCCCC3)c2n1`: 23.5 µM (active).
As to `CC(C)NCC(O)c1ccc(O)c(O)c1` (stereo not given), the Potency is 0.0332 µM (active).
Still for that read-out and setting: the same measure for `CNCCCC12CCC(c3ccccc31)c1ccccc12`: 20.9 µM (active); for `O=c1c(O)c(-c2ccc(O)c(O)c2)oc2cc(O)cc(O)c12`: 16.6 µM (active); for `COc1ccccc1OCC(O)CN1CCN(CC(=O)Nc2c(C)cccc2C)CC1` (stereo not given): “inactive”.
The same measure, in the same setting: for `CN1CCC(=C2c3ccccc3CC(=O)c3sccc32)CC1` the value was 9.35 µM (active); for `Clc1ccccc1C(c1ccccc1)(c1ccccc1)n1ccnc1`, 14.8 µM (active).
For the compound `O=c1c(-c2ccc(O)cc2)coc2cc(O)cc(O)c12`, the Potency is 5.9 µM (active).
Still for that read-out and setting: the same measure for `COc1ccc2[nH]cc(CCNC(C)=O)c2c1`: “inactive”.
Same read-out and setting: the same measure for `CC12CC3CC(C)(C1)CC(N)(C3)C2`: 18.7 µM (active); for `CS(=O)(=O)Nc1ccc([N+](=O)[O-])cc1Oc1ccccc1`: “inactive”.
The same measure, in the same setting: for `COc1ccc(C2CNC(=O)C2)cc1OC1CCCC1` (stereo not given) the value was 14.8 µM (active); for `COc1cc2nc(N(C)CCCNC(=O)C3CCCO3)nc(N)c2cc1OC` (stereo not given), “inactive”.
With `CN(C)C(=N)N=C(N)N`, the Potency entry is “inactive”.
On the same count and under the same terms, the same measure for `Cn1ccc2cc3c(cc21)CCN3C(=O)Nc1cccnc1`: 14.8 µM (active).

For the origin of these results see PubChem BioAssay (NCATS).
